Reference: publication PMC11006913
Substitutions are numbered along the chain they refer to.

Columns and labels:
Test in all cases: PBM; 200 nM protein, PBS
Details in all cases: dsDNA, one strand shown
[1] = target: T1, SIX6 (Homo sapiens, UniProt O95475 114-200, L167I)
T1 sequence: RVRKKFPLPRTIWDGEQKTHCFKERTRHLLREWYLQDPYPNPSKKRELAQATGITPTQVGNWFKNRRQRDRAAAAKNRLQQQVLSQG

[2] = target: T2, SIX6 (Homo sapiens, UniProt O95475 114-200, L143V)
T2 sequence: T1 sequence with L30V, I54L

[3] = target: T3, SIX6 (Homo sapiens, UniProt O95475 114-200, H141N)
T3 sequence: T1 sequence with H28N, I54L

[4] = target: T4, SIX6 (Homo sapiens, UniProt O95475 114-200, T165P)
T4 sequence: T1 sequence with T52P, I54L

[5] = target: T5, SIX6 (Homo sapiens, UniProt O95475 114-200, L167M)
T5 sequence: T1 sequence with I54M

[6] = target: T6, SIX6 (Homo sapiens, UniProt O95475 114-200, L143M)
T6 sequence: T1 sequence with L30M, I54L

[7] = target: T7, SIX6 (Homo sapiens, UniProt O95475 114-200, L143I)
T7 sequence: T1 sequence with L30I, I54L

[8] = target: T8, SIX6 (Homo sapiens, UniProt O95475 114-200, T165G)
T8 sequence: T1 sequence with T52G, I54L

[9] = target: T9, SIX6 (Homo sapiens, UniProt O95475 114-200, T139Q)
T9 sequence: T1 sequence with T26Q, I54L

[10] = target: T10, SIX6 (Homo sapiens, UniProt O95475 114-200, T165A)
T10 sequence: T1 sequence with T52A, I54L

[11] = target: T11, SIX6 (Homo sapiens, UniProt O95475 114-200, L167V)
T11 sequence: T1 sequence with I54V

[12] = target: T12, SIX6 (Homo sapiens, UniProt O95475 114-200)
T12 sequence: T1 sequence with I54L

[13] = target: T13, SIX6 (Homo sapiens, UniProt O95475 114-200, T165I)
T13 sequence: T1 sequence with T52I, I54L

[14] = target: NKX3-2 (Homo sapiens, UniProt P78367 192-278, P234S)
Chain of NKX3-2 (Homo sapiens, UniProt P78367 192-278, P234S) (P78367 192-278 P234S): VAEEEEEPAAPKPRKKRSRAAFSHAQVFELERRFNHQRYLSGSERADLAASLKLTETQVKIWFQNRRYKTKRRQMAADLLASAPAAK

[15] = target: NKX3-2 (Homo sapiens, UniProt P78367 192-278)
Chain of NKX3-2 (Homo sapiens, UniProt P78367 192-278) (P78367 192-278): as the sequence (P78367 192-278 P234S) above, with S43P counted along it

| Sequence | binding signal [1] | binding signal [2] | binding signal [3] | binding signal [4] | binding signal [5] | binding signal [6] | binding signal [7] | binding signal [8] | binding signal [9] | binding signal [10] | binding signal [11] | binding signal [12] | binding signal [13] | binding signal [14] | binding signal [15] |
| --- | --- | --- | --- | --- | --- | --- | --- | --- | --- | --- | --- | --- | --- | --- | --- |
| ATACACCA | 10.4 upbm affinity estimate (log intensity, higher = more binding, comparable within an allelic series) | 10.1 upbm affinity estimate (log intensity, higher = more binding, comparable within an allelic series) | 10.6 upbm affinity estimate (log intensity, higher = more binding, comparable within an allelic series) | 9.67 upbm affinity estimate (log intensity, higher = more binding, comparable within an allelic series) | 10.2 upbm affinity estimate (log intensity, higher = more binding, comparable within an allelic series) | 10.4 upbm affinity estimate (log intensity, higher = more binding, comparable within an allelic series) | 10.2 upbm affinity estimate (log intensity, higher = more binding, comparable within an allelic series) | 10.8 upbm affinity estimate (log intensity, higher = more binding, comparable within an allelic series) | 10.8 upbm affinity estimate (log intensity, higher = more binding, comparable within an allelic series) | 10.6 upbm affinity estimate (log intensity, higher = more binding, comparable within an allelic series) | 10.2 upbm affinity estimate (log intensity, higher = more binding, comparable within an allelic series) | 10.5 upbm affinity estimate (log intensity, higher = more binding, comparable within an allelic series) | 10.5 upbm affinity estimate (log intensity, higher = more binding, comparable within an allelic series) |  |  |
| CAGCGTGC | 9.15 upbm affinity estimate (log intensity, higher = more binding, comparable within an allelic series) | 9.01 upbm affinity estimate (log intensity, higher = more binding, comparable within an allelic series) | 9.08 upbm affinity estimate (log intensity, higher = more binding, comparable within an allelic series) | 9.06 upbm affinity estimate (log intensity, higher = more binding, comparable within an allelic series) | 9.05 upbm affinity estimate (log intensity, higher = more binding, comparable within an allelic series) | 9.23 upbm affinity estimate (log intensity, higher = more binding, comparable within an allelic series) | 9.08 upbm affinity estimate (log intensity, higher = more binding, comparable within an allelic series) | 9.19 upbm affinity estimate (log intensity, higher = more binding, comparable within an allelic series) | 9.15 upbm affinity estimate (log intensity, higher = more binding, comparable within an allelic series) | 9.11 upbm affinity estimate (log intensity, higher = more binding, comparable within an allelic series) | 9.05 upbm affinity estimate (log intensity, higher = more binding, comparable within an allelic series) | 9.14 upbm affinity estimate (log intensity, higher = more binding, comparable within an allelic series) | 9.05 upbm affinity estimate (log intensity, higher = more binding, comparable within an allelic series) |  |  |
| AGTATATC | 11 upbm affinity estimate (log intensity, higher = more binding, comparable within an allelic series) | 10.3 upbm affinity estimate (log intensity, higher = more binding, comparable within an allelic series) | 10.9 upbm affinity estimate (log intensity, higher = more binding, comparable within an allelic series) | 9.93 upbm affinity estimate (log intensity, higher = more binding, comparable within an allelic series) | 10.8 upbm affinity estimate (log intensity, higher = more binding, comparable within an allelic series) | 10.9 upbm affinity estimate (log intensity, higher = more binding, comparable within an allelic series) | 10.3 upbm affinity estimate (log intensity, higher = more binding, comparable within an allelic series) | 10.9 upbm affinity estimate (log intensity, higher = more binding, comparable within an allelic series) | 11 upbm affinity estimate (log intensity, higher = more binding, comparable within an allelic series) | 10.8 upbm affinity estimate (log intensity, higher = more binding, comparable within an allelic series) | 10.7 upbm affinity estimate (log intensity, higher = more binding, comparable within an allelic series) | 10.8 upbm affinity estimate (log intensity, higher = more binding, comparable within an allelic series) | 10.9 upbm affinity estimate (log intensity, higher = more binding, comparable within an allelic series) |  |  |
| CTGGCGCC | 8.88 upbm affinity estimate (log intensity, higher = more binding, comparable within an allelic series) | 8.96 upbm affinity estimate (log intensity, higher = more binding, comparable within an allelic series) | 8.82 upbm affinity estimate (log intensity, higher = more binding, comparable within an allelic series) | 9.1 upbm affinity estimate (log intensity, higher = more binding, comparable within an allelic series) | 8.85 upbm affinity estimate (log intensity, higher = more binding, comparable within an allelic series) | 8.93 upbm affinity estimate (log intensity, higher = more binding, comparable within an allelic series) | 8.9 upbm affinity estimate (log intensity, higher = more binding, comparable within an allelic series) | 8.9 upbm affinity estimate (log intensity, higher = more binding, comparable within an allelic series) | 8.85 upbm affinity estimate (log intensity, higher = more binding, comparable within an allelic series) | 8.87 upbm affinity estimate (log intensity, higher = more binding, comparable within an allelic series) | 8.8 upbm affinity estimate (log intensity, higher = more binding, comparable within an allelic series) | 8.82 upbm affinity estimate (log intensity, higher = more binding, comparable within an allelic series) | 8.87 upbm affinity estimate (log intensity, higher = more binding, comparable within an allelic series) | 10.6 upbm affinity estimate (log intensity, higher = more binding, comparable within an allelic series) | 10.5 upbm affinity estimate (log intensity, higher = more binding, comparable within an allelic series) |
| AGATCCTC | 10.5 upbm affinity estimate (log intensity, higher = more binding, comparable within an allelic series) | 9.98 upbm affinity estimate (log intensity, higher = more binding, comparable within an allelic series) | 10.3 upbm affinity estimate (log intensity, higher = more binding, comparable within an allelic series) | 9.64 upbm affinity estimate (log intensity, higher = more binding, comparable within an allelic series) |  | 10.5 upbm affinity estimate (log intensity, higher = more binding, comparable within an allelic series) | 9.91 upbm affinity estimate (log intensity, higher = more binding, comparable within an allelic series) |  | 10.6 upbm affinity estimate (log intensity, higher = more binding, comparable within an allelic series) | 10.4 upbm affinity estimate (log intensity, higher = more binding, comparable within an allelic series) | 10.2 upbm affinity estimate (log intensity, higher = more binding, comparable within an allelic series) | 10.4 upbm affinity estimate (log intensity, higher = more binding, comparable within an allelic series) |  |  |  |
| CCCCGCAG | 9.03 upbm affinity estimate (log intensity, higher = more binding, comparable within an allelic series) | 8.85 upbm affinity estimate (log intensity, higher = more binding, comparable within an allelic series) | 9.03 upbm affinity estimate (log intensity, higher = more binding, comparable within an allelic series) | 8.95 upbm affinity estimate (log intensity, higher = more binding, comparable within an allelic series) | 9 upbm affinity estimate (log intensity, higher = more binding, comparable within an allelic series) | 8.92 upbm affinity estimate (log intensity, higher = more binding, comparable within an allelic series) | 8.95 upbm affinity estimate (log intensity, higher = more binding, comparable within an allelic series) | 9.04 upbm affinity estimate (log intensity, higher = more binding, comparable within an allelic series) | 8.99 upbm affinity estimate (log intensity, higher = more binding, comparable within an allelic series) | 8.96 upbm affinity estimate (log intensity, higher = more binding, comparable within an allelic series) | 8.93 upbm affinity estimate (log intensity, higher = more binding, comparable within an allelic series) | 8.96 upbm affinity estimate (log intensity, higher = more binding, comparable within an allelic series) | 8.97 upbm affinity estimate (log intensity, higher = more binding, comparable within an allelic series) |  |  |
